According to PubChem BioAssay AID1159580 (chemical genetic matrix, 2015):
In all, about 5,500 compounds went through this assay and about 2,000 (36%) were called active. Another 18% or so got no clear call; they are omitted. Rule as the data show it: active = normalized growth mostly below about 0.91 (no sharp cut-off); inconclusive = no clear call, values can overlap the other calls; inactive = mostly above about 0.92. This is one part of the list.

Experiment: chemical genetic growth profiling, strain panel (AID 1159580);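 also: tested at 20 µM; growth read once vehicle control cultures reached saturation at 30 °C; 1 = growth at the plate median or of vehicle wells; lower values mean less growth of the strain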
Settings: S. cerevisiae deletion strains, growth OD

Measured: normalized growth

Nc1ccc(Sc2cc(Cl)ccc2Cl)nc1
active: locus YBR229C, strain ROT2, stronger effect = lower value 0.906 | locus YGR078C, strain PAC10, stronger effect = lower value 0.911 | locus YHR030C, strain SLT2, stronger effect = lower value 0.341 | locus YHR087W, strain rtc3, stronger effect = lower value 0.898 | locus YJL187C, strain SWE1, stronger effect = lower value 0.928 | locus YJR075W, strain HOC1, stronger effect = lower value 0.827 | locus YKL190W, strain CNB1, stronger effect = lower value 0.762 | locus YLR039C, strain RIC1, stronger effect = lower value 0.398 | locus YLR058C, strain SHM2 (second series), stronger effect = lower value 0.929 | locus YLR085C, strain ARP6, stronger effect = lower value 0.383 | locus YLR262C, strain YPT6, stronger effect = lower value 0.348 | locus YML094W, strain GIM5, stronger effect = lower value 0.828 | locus YMR307W, strain GAS1, stronger effect = lower value 0.454 | locus YNL298W, strain CLA4 (second series), stronger effect = lower value 0.781 | locus YNR030W, strain Alg12, stronger effect = lower value 0.785 | locus YOL006C, strain TOP1, stronger effect = lower value 0.594 | locus YPL241C, strain CIN2, stronger effect = lower value 0.737 | locus YPR135W, strain CTF4, stronger effect = lower value 0.497
inactive: locus YAL013W, strain DEP1, stronger effect = lower value 0.947 | locus YCL061C, strain MRC1, stronger effect = lower value 0.958 | locus YDL101C, strain DUN1, stronger effect = lower value 0.963 | locus YDR150W, strain NUM1, stronger effect = lower value 0.843 | locus YEL061C, strain CIN8, stronger effect = lower value 0.916 | locus YJR043C, strain POL32, stronger effect = lower value 0.932 | locus YMR219W, strain ESC1, stronger effect = lower value 0.958 | locus YNL153C, strain GIM3, stronger effect = lower value 0.934 | locus YNL322C, strain KRE1, stronger effect = lower value 0.97 | locus YPL055C, strain LGE1, stronger effect = lower value 0.99
